{
  "source": "ChEMBL document CHEMBL3988442",
  "about": "“University of Dundee, Small-Polar-MMV Screening Library” (2021)",
  "key": {"[1]": {"target": "T1, Aspartate--tRNA(Asp/Asn) ligase (Mycobacterium tuberculosis (strain ATCC 25618 / H37Rv)) (UniProt P9WFW3)", "T1 sequence (whole entry)": "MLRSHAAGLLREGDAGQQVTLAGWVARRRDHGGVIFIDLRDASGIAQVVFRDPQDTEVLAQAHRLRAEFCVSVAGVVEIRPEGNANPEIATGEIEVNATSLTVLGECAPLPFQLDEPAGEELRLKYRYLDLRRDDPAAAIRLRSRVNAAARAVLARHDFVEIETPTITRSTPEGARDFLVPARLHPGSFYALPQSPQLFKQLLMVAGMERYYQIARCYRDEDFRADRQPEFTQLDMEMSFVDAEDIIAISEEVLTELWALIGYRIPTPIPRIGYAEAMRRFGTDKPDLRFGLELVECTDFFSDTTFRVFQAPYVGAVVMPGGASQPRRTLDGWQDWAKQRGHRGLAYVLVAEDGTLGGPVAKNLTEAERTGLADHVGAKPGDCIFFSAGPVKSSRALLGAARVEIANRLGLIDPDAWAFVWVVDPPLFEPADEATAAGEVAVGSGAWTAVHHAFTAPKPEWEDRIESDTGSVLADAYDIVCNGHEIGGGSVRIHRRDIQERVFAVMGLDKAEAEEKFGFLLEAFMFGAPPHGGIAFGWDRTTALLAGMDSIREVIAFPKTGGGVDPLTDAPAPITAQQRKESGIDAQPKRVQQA", "experiment": "Assay for Asp RNA synthetase-1 from Mycobacterium tuberculosis", "assay_type": "functional", "set-up": "scale not given: direction of the effect not stated beside the values", "conditions": "30 µM"}, "[2]": {"target": "Shiga toxin 2 (Escherichia coli O157:H7) (UniProt P09385+P09386)", "experiment": "E. coli 0.157:H7 Shiga Toxin SOP - stx2 screening assay", "assay_type": "functional", "set-up": "scale not given: direction of the effect not stated beside the values", "conditions": "30 µM"}},
  "data": [
    {"smiles": "Cc1cc(N2CCCN(C(=O)Cc3ccc(O)c(Cl)c3)CC2)ccn1", "values": [
      {"measurement": "Percent Effect", "setting": "[1]", "result": 1.92, "unit": "%"},
      {"measurement": "Percent Effect", "setting": "[2]", "result": -29.5, "unit": "%"}
    ]},
    {"smiles": "CCn1ccnc1CN1CCN(Cc2ccccn2)CC1C", "note": "(stereo not drawn)", "values": [
      {"measurement": "Percent Effect", "setting": "[1]", "result": -1.39, "unit": "%"},
      {"measurement": "Percent Effect", "setting": "[2]", "result": -13.6, "unit": "%"}
    ]},
    {"smiles": "Cc1nc2ccccc2nc1CN1CCCC1Cn1cncn1", "note": "(stereo not drawn)", "values": [
      {"measurement": "Percent Effect", "setting": "[1]", "result": -6.08, "unit": "%"},
      {"measurement": "Percent Effect", "setting": "[2]", "result": 7.83, "unit": "%"}
    ]},
    {"smiles": "COCCN(C)CCN1CC2(CCN(C3CCCOC3)CC2)OC1=O", "note": "(stereo not drawn)", "values": [
      {"measurement": "Percent Effect", "setting": "[1]", "result": 3.6, "unit": "%"},
      {"measurement": "Percent Effect", "setting": "[2]", "result": -60.6, "unit": "%"}
    ]},
    {"smiles": "O=C(Cc1n[nH]c2ccccc12)N1CCC(Nc2cccnn2)CC1", "values": [
      {"measurement": "Percent Effect", "setting": "[1]", "result": 2.78, "unit": "%"},
      {"measurement": "Percent Effect", "setting": "[2]", "result": -16.9, "unit": "%"}
    ]},
    {"smiles": "c1ccc(-c2nnc(CNCCn3cccn3)o2)cc1", "values": [
      {"measurement": "Percent Effect", "setting": "[1]", "result": -5.08, "unit": "%"},
      {"measurement": "Percent Effect", "setting": "[2]", "result": 0.764, "unit": "%"}
    ]},
    {"smiles": "O=C(NCc1ccc(F)cc1)N1CCC(C2OCCO2)CC1", "values": [
      {"measurement": "Percent Effect", "setting": "[1]", "result": 3.59, "unit": "%"},
      {"measurement": "Percent Effect", "setting": "[2]", "result": 1.94, "unit": "%"}
    ]},
    {"smiles": "Cc1cc(C(F)(F)F)c2c(C3CCN(S(=O)(=O)N(C)C)CC3)noc2n1", "values": [
      {"measurement": "Percent Effect", "setting": "[1]", "result": 7.31, "unit": "%"},
      {"measurement": "Percent Effect", "setting": "[2]", "result": 0.93, "unit": "%"}
    ]},
    {"smiles": "Cc1cccnc1CNCC1(O)CCCN(Cc2ccc(F)cc2)C1=O", "note": "(stereo not drawn)", "values": [
      {"measurement": "Percent Effect", "setting": "[1]", "result": 0.386, "unit": "%"},
      {"measurement": "Percent Effect", "setting": "[2]", "result": 4.74, "unit": "%"}
    ]},
    {"smiles": "CCCS(=O)(=O)N1CCN(c2ccnc(N3CCCC3)n2)CC1", "values": [
      {"measurement": "Percent Effect", "setting": "[1]", "result": 2.06, "unit": "%"},
      {"measurement": "Percent Effect", "setting": "[2]", "result": -50.6, "unit": "%"}
    ]},
    {"smiles": "COc1ccccc1OCC(=O)Nc1ncccc1Cl", "values": [
      {"measurement": "Percent Effect", "setting": "[1]", "result": -0.641, "unit": "%"},
      {"measurement": "Percent Effect", "setting": "[2]", "result": 1.67, "unit": "%"}
    ]},
    {"smiles": "CC1CCCN(Cc2c(C3CCOCC3)[nH]c3ncccc23)C1", "note": "(stereo not drawn)", "values": [
      {"measurement": "Percent Effect", "setting": "[1]", "result": 3.59, "unit": "%"},
      {"measurement": "Percent Effect", "setting": "[2]", "result": 12.7, "unit": "%"}
    ]},
    {"smiles": "COc1cc(C)c(S(=O)(=O)NCc2cccnc2N(C)C)c(C)c1", "values": [
      {"measurement": "Percent Effect", "setting": "[1]", "result": 2.73, "unit": "%"},
      {"measurement": "Percent Effect", "setting": "[2]", "result": -18.1, "unit": "%"}
    ]},
    {"smiles": "COc1ccc(NC(=O)C2CCOC2)c(N2CCN(C(C)=O)CC2)n1", "note": "(stereo not drawn)", "values": [
      {"measurement": "Percent Effect", "setting": "[1]", "result": 1.42, "unit": "%"},
      {"measurement": "Percent Effect", "setting": "[2]", "result": -6.14, "unit": "%"}
    ]},
    {"smiles": "COc1ccc(C2=C(C)C(N3CCc4ccccc43)=NS2(=O)=O)cc1", "values": [
      {"measurement": "Percent Effect", "setting": "[1]", "result": -2.38, "unit": "%"},
      {"measurement": "Percent Effect", "setting": "[2]", "result": -24.6, "unit": "%"}
    ]},
    {"smiles": "Cc1ccc(=O)n(CC2(O)CCN(Cc3cnc(C)nc3)CC2)n1", "values": [
      {"measurement": "Percent Effect", "setting": "[1]", "result": 1.71, "unit": "%"},
      {"measurement": "Percent Effect", "setting": "[2]", "result": 5.87, "unit": "%"}
    ]},
    {"smiles": "COc1cc2ncn(CC(=O)NCCCN(C)C)c(=O)c2cc1OC", "values": [
      {"measurement": "Percent Effect", "setting": "[1]", "result": -2.9, "unit": "%"},
      {"measurement": "Percent Effect", "setting": "[2]", "result": -29.9, "unit": "%"}
    ]},
    {"smiles": "CC(C)(NCC(=O)NCC(F)(F)F)c1ccc2c(c1)OCCO2", "values": [
      {"measurement": "Percent Effect", "setting": "[1]", "result": -0.335, "unit": "%"},
      {"measurement": "Percent Effect", "setting": "[2]", "result": 22.1, "unit": "%"}
    ]},
    {"smiles": "CCn1c(CN2CCC(O)(C(=O)OC)CC2)nc2c(F)cccc21", "values": [
      {"measurement": "Percent Effect", "setting": "[1]", "result": -3.57, "unit": "%"},
      {"measurement": "Percent Effect", "setting": "[2]", "result": -24.9, "unit": "%"}
    ]}
  ]
}
